The list is not random: actives were taken first. Their share in the collection is about 2.9%.
rCAG RNA binder: binds r(CAG) RNA repeats. r(CAG) RNA repeat, TO-PRO-1 dye displacement fluorescence. inhibition, % at 3 µM. hit rate 1.3% among 370,000. AID 651821;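 active = inhibition above the plate cutoff, the mean of all test compounds on that plate plus 3 SD, cut at about 35% in these data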;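 note: higher means more dye released from RNA so lower well fluorescence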
ZTA counter: ZTA (EBV) inhibition in EBNA-1 counter-screen; P03206; ZTA-DNA binding, fluorescence polarization; inhibition, % at 11 µM; hit rate 0.15% among 320,000; in the data active = inhibition above about 33%
PAFAH2 FP inh: PAFAH2 (human) inhibition; Q99487; recombinant PAFAH2, FP-rhodamine activity probe, fluorescence polarization; inhibition, % at 3.39 µM; hit rate 0.99% among 340,000; AID 492956;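 active = inhibition above the mean over all tested compounds plus 3 SD, cut at about 30% in these data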;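 note: inhibitors block probe labeling of enzyme so polarization drops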
PAFAH1B2 FP inh: PAFAH1B2 (human) inhibition; AID 492953; recombinant PAFAH1B2, FP-rhodamine activity probe, fluorescence polarization; P68402; inhibition, % at 3.39 µM; hit rate 1.2% among 340,000;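 active = inhibition above the mean of all tested compounds plus 3 SD, cut at about 24% in these data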
Target sequence (P68402 whole entry, looked up): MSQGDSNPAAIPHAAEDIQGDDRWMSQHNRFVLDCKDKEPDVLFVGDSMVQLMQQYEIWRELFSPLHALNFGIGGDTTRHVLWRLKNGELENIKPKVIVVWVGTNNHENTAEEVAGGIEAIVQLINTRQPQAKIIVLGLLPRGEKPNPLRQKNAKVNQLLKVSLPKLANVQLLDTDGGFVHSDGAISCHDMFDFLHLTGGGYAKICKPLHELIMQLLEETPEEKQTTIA
PAFAH1B3 FP inh: blocks human PAF acetylhydrolase 1B catalytic subunit 3. Q15102. recombinant PAFAH1B3, FP-rhodamine probe, fluorescence polarization. inhibition, % at 3.39 µM. hit rate 0.28% among 340,000. AID 492972;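 active = inhibition above the screen-wide average of all tested compounds plus 3 SD, cut at about 25% in these data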
Target sequence (Q15102 whole entry, looked up): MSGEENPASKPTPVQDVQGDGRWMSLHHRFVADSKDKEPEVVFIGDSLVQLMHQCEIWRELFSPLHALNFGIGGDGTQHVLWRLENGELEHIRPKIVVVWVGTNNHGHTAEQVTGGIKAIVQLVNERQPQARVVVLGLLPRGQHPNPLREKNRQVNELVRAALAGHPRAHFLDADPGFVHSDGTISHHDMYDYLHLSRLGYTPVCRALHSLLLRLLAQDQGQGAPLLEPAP
EBNA-1 inh: blocks EBNA-1 binding to DNA; EBNA-1 DNA binding, fluorescence polarization; inhibition, % at 14.8 µM; hit rate 0.34% among 300,000; AID 1950; in the data active = inhibition above about 28%
rCAG bind conf: r(CAG) RNA repeat binding, confirmation. inhibition, % at 3 µM. hit rate 70% among 4,300. AID 652065. shares compounds with rCAG RNA binder. TO-PRO-1 dye displacement fluorescence;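 active = inhibition above a per-plate cutoff, the mean inhibition of sample wells plus 3 SD, cut at about 35% in these data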;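 note: loss of TO-PRO-1 fluorescence as compound displaces dye from 1x1 AA loop RNA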
dCAG dye counter: disrupts DNA CAG TO-PRO-1 complex, flagging rCAG hits; shares compounds with rCAG RNA binder; d(CAG) DNA oligo TO-PRO-1 dye displacement, fluorescence; inhibition, % at 3 µM; hit rate 94% among 4,300; AID 652068;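 active = inhibition above its plate's cutoff, the mean test-well inhibition plus 3 SD, cut at about 4.8% in these data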;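 note: hits displace the dye from DNA and so lower well fluorescence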
dCAG dye DR: counter-screen for rCAG binders: inhibitors of DNA CAG TO-PRO-1 complex; shares compounds with rCAG RNA binder; DNA CAG/GTC duplex TO-PRO-1 dye displacement fluorescence; IC50, µM; hit rate 20% among 250; AID 686960; in the data active = IC50 below about 10 µM
Hits are given with their value; . = inactive; / = no result shown.

SMILES | rCAG RNA binder | ZTA counter | PAFAH2 FP inh | PAFAH1B2 FP inh | PAFAH1B3 FP inh | EBNA-1 inh | rCAG bind conf | dCAG dye counter | others
CCOC(=O)C1=C(C)N=c2s/c(=C/c3ccc(OCC(=O)O)cc3)c(=O)n2C1c1cc(OC)c(OC)c(OC)c1 (stereo not drawn) | 41.8 | . | . | . | . | . | 73.6 | 37.1
CC(C)c1nn2c(N)c(/C=C3\C=Nc4ccccc43)c(=O)nc2s1 | 40 | . | / | / | / | . | 41 | 10
O=C(COC(=O)c1cc(NS(=O)(=O)c2cccs2)ccc1O)Nc1ccc(F)c(F)c1F | . | . | . | . | . | . | / | /
O=C(NCc1c(F)cccc1F)C1CCC(CNS(=O)(=O)c2cccc3cccnc23)CC1 (stereo not drawn) | . | / | / | / | / | / | / | /
CCCn1c(N)c(N(CCOC)C(=O)COC(=O)CSc2cc(C)c3ccccc3n2)c(=O)[nH]c1=O | . | . | . | . | . | . | / | /
CC(=O)N1CCc2c1cccc2S(=O)(=O)NC(CC(C)C)C(=O)Nc1ccc(F)cc1Cl (stereo not drawn) | . | / | / | / | / | / | / | /
CCOc1cc(/C=N/N=C2/NC(=O)C(CC(=O)O)S2)ccc1OS(=O)(=O)c1ccc(C)cc1 (stereo not drawn) | 55.9 | / | . | . | . | / | 36.3 | 9.7
O=C(O)/C(=C/c1ccc(Cl)c([N+](=O)[O-])c1)c1ccc(S(=O)(=O)N2CCCCC2)s1 | 89 | / | . | . | . | / | 77 | 40
COC(=O)[C@]12CCCCC=C1N(Cc1ccco1)C(=O)[C@H](CC(=O)N1CCOCC1)C2 | . | / | / | / | / | / | / | /
Cc1c(C(=O)N(C)C)sc(NC(=O)c2cc([N+](=O)[O-])cc([N+](=O)[O-])c2)c1C#N | 56 | . | . | . | . | . | 37 | 9.9
O=C(O)c1ccc(CSc2nc(-c3ccccc3)cc(C(F)(F)F)n2)cc1 | 54.9 | . | . | . | . | . | 55.6 | 12.7
O=C(Nc1ccc(C(=O)O)cc1)/C(=C\c1ccco1)NC(=O)c1ccccc1 | . | . | . | . | . | . | / | /
Cc1cc(NC(=S)N(Cc2ccc(Br)cc2)Cc2ccc(C(=O)O)cc2)ccc1Cl | 75 | . | . | 32 | . | . | 82 | 48
CCc1nnc(NS(=O)(=O)c2ccc(N=Cc3c(C)[nH]n(-c4ccc(C)c(C)c4)c3=O)cc2)s1 | 55.4 | . | . | . | . | . | 84.6 | 57.4
O=C(Nc1sc2c(c1C(=O)O)CCC2)c1ccccc1Cl | . | . | . | . | . | . | / | /
O=C(COc1ccccc1[N+](=O)[O-])Nc1cccc(C(=O)Nc2ccccc2C(=O)O)c1 | 69 | . | . | . | . | . | 80 | 45
COc1ccc(CNS(=O)(=O)/C=C/c2cc(C)ccc2CNC(=O)OC(C)(C)C)cc1 | . | / | / | / | / | / | / | /
COC(=O)c1sc(NC(=O)c2ccc(Cn3cc(Cl)cn3)o2)c(C#N)c1C | 48.3 | . | . | . | . | . | 41.9 | 12.7
CCOC(=O)C1=C(C)N=c2s/c(=C\c3cccc(OCC(=O)O)c3)c(=O)n2C1c1ccccc1OC (stereo not drawn) | . | . | . | . | . | . | / | /
O=[N+]([O-])c1ccc(C[n+]2cc(-c3ccccc3)n3c2CCCCC3)cc1 | . | . | . | . | . | . | / | /
CC(=O)c1ccc(NC(=O)c2cccc(N3C(=O)c4ccccc4C3=O)c2)cc1 | / | . | . | . | . | . | / | /
Nc1c(Cl)cc(Cl)cc1C(=O)OCC(=O)N1CCCC1 | . | . | . | . | . | . | / | /
Cc1cc(C(=O)OCC(=O)Nc2cc(Cl)ccc2C)c(C)o1 | . | . | . | . | . | / | / | /
COc1ccc2nc(N3CCCCC3)c(/C=C3\SC(=S)NC3=O)cc2c1 | . | . | . | . | . | . | / | /
O=C(CCc1ccc(S(=O)(=O)N2CCOCC2)cc1)N/N=C/c1ccc(O)c(O)c1O | 39.9 | . | . | . | . | . | 46.5 | 16.3
SMILES | rCAG RNA binder | ZTA counter | PAFAH2 FP inh | PAFAH1B2 FP inh | PAFAH1B3 FP inh | EBNA-1 inh | rCAG bind conf | dCAG dye counter | others
COc1ccc(CCNC(=O)c2cc3c(C)nn(-c4ccccc4)c3s2)cc1OC | . | / | / | / | / | / | / | /
COc1cccc(C(=O)N/N=C/c2ccc(OC3CSC3)cc2)c1 | . | . | . | . | . | . | / | /
S=c1[nH]nc(-c2ccco2)n1/N=C/c1cccc(Cl)c1Cl | 57 | . | . | . | . | . | 48 | 15
Cc1cccc(NC(=S)N/N=C/c2ccc([N+](=O)[O-])s2)c1 | 35.9 | . | . | . | . | . | . | 10.9
S=c1[nH]nc(COc2ccccc2)n1/N=C/c1ccc(Cl)cc1 | 44 | / | . | . | . | / | . | 7.4
Cc1ccc(N=C2NC(=O)/C(=C\c3ccco3)S2)cc1 | 42 | . | . | . | . | . | . | 15
Cc1ccc(S(=O)(=O)Nn2c(O)c(C=C3N=c4ccccc4=N3)sc2=S)cc1 | 94 | . | . | . | . | . | 88 | 60
Nc1c(C(=O)N2CCOCC2)cnn1Cc1ccccc1 | . | / | / | / | / | / | / | /
O=c1cc(CN2CCN(S(=O)(=O)c3ccc4ccccc4c3)CC2)nc2sccn12 | . | . | . | . | . | . | / | /
COc1ccc(/C=C2\CC3(OC(=O)C4CCCCC4)CCCN2C3)cc1 (stereo not drawn) | . | / | / | / | / | / | / | /
O=C1N/C(=N\S(=O)(=O)c2ccccc2)S/C1=C\c1cc([N+](=O)[O-])ccc1O | 67.1 | . | 30.6 | 38.4 | 42.9 | . | 51.8 | 11.6 | dCAG dye DR=.
CC(C)C1CC(N(C)C)=CC(=S)N1 (stereo not drawn) | . | / | / | / | / | / | / | /
CC(C)N(Cc1c(O)ccc2c(=O)c(-c3ccc(Cl)cc3)coc12)C(C)C | 41.5 | . | . | . | . | . | . | 10.5
COc1ccc(NC(=O)CCNC(=O)c2ccco2)cc1Cl | . | . | . | . | . | . | / | /
C#CCNC(=O)C[C@H]1C(=O)N(CCCOC)C2=CCCC[C@@]21C(=O)OCC | . | / | / | / | / | / | / | /
CC(=O)Nc1ccc(C(=O)OCC(=O)N2CCCC2)cc1 | . | . | . | . | . | . | / | /
Cc1cc(/C=C2/C(=N)N3C(c4ccccc4)=CSC3=NC2=O)c(C)n1-c1ccc(Cl)cc1 | . | / | . | . | . | / | / | /
CCOC(=O)c1sc(NC(=O)Nc2ccc(F)cc2)nc1C | 47 | . | . | . | . | . | . | 23
O=C(Nc1ccc(C(=O)O)cc1)/C(=C\c1ccco1)NC(=O)c1ccccc1Cl | 43 | . | . | . | . | . | . | .

From PubChem BioAssay
